Results taken from PubChem BioAssay.
The other results are listed elsewhere or left out. Calls of active or inactive are those of the source. Rule as the data show it, unless noted: active = inhibition above about 30%; inactive = the rest.

Key:
[1] = target: Nuclear receptor coactivator 3 (Homo sapiens) (UniProt Q9Y6Q9); experiment: NCOA3 GAL4-fusion reporter inhibition – cell-based, luminescence, quadruplicate, confirmation (AID 588792;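 active = mean inhibition over 43.08%, the solvent-only control mean plus 3 SD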;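 also: 0% = DMSO treated cells and 100% = gossypol at 36 µM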); conditions: HEK293 GAL4-SRC3 luciferase reporter, at 3.6 µM, hits give high values
Nuclear receptor coactivator 3 (Homo sapiens), sequence (Q9Y6Q9 whole entry, looked up, the tested form may be a part): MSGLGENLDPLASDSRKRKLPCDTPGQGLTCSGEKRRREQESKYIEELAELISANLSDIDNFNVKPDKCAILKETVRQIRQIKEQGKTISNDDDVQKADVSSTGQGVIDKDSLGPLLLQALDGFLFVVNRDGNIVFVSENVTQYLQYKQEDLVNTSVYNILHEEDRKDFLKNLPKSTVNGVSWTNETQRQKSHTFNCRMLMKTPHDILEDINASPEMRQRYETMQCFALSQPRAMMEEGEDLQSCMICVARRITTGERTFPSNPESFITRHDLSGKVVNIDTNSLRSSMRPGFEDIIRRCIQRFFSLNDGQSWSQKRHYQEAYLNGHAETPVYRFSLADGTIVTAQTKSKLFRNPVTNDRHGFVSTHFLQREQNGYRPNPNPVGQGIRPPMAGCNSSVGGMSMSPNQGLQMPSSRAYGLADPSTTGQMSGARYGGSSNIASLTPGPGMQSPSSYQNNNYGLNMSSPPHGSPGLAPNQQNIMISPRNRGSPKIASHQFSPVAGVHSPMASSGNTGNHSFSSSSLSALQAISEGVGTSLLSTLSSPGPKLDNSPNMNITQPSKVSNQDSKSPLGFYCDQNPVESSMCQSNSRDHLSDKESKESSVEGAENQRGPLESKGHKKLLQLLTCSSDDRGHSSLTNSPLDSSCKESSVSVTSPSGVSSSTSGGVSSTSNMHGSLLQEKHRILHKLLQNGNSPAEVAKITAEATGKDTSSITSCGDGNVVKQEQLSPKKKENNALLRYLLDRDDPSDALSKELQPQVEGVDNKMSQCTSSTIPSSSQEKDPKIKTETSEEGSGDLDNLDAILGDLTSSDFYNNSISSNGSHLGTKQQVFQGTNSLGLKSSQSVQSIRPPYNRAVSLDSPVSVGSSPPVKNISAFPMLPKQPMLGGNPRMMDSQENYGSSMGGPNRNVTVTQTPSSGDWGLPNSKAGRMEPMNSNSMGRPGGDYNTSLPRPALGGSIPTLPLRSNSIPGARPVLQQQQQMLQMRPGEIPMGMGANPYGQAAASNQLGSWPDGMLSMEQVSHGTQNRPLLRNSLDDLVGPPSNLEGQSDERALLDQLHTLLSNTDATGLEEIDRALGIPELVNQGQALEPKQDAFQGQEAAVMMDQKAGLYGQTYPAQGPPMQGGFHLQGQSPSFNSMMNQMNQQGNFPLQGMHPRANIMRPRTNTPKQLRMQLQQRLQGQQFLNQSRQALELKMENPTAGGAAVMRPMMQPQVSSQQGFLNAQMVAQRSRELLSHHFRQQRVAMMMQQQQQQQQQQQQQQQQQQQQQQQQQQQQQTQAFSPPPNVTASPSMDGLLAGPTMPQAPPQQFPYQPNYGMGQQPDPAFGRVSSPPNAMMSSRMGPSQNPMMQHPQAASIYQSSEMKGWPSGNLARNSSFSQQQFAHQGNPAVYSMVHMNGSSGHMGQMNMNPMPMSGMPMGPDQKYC

[2] = system: transactivating tegument protein VP16 (Human herpesvirus 1), Gal4-VP16 luciferase reporter; experiment: repression of VP16-driven luciferase reporter – cell-based, luminescence, high throughput, counter-screen for SRC3 inhibitor project (AID 588794); conditions: mammalian cells, at 3.6 µM, hits give high values
[3] = target: Nuclear receptor coactivator 1 (Homo sapiens) (UniProt Q15788); experiment: NCOA1 GAL4-fusion reporter inhibition – cell-based, luminescence, quadruplicate, confirmation (AID 588820;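 active = mean inhibition above 46.68%, the untreated control wells mean plus 3 SD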;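 also: 0% = DMSO wells and 100% = gossypol 36 µM treated wells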); conditions: HEK293 GAL4-SRC1 luciferase reporter, at 3.6 µM, hits give high values
Nuclear receptor coactivator 1 (Homo sapiens), sequence (Q15788 whole entry, looked up, the tested form may be a part): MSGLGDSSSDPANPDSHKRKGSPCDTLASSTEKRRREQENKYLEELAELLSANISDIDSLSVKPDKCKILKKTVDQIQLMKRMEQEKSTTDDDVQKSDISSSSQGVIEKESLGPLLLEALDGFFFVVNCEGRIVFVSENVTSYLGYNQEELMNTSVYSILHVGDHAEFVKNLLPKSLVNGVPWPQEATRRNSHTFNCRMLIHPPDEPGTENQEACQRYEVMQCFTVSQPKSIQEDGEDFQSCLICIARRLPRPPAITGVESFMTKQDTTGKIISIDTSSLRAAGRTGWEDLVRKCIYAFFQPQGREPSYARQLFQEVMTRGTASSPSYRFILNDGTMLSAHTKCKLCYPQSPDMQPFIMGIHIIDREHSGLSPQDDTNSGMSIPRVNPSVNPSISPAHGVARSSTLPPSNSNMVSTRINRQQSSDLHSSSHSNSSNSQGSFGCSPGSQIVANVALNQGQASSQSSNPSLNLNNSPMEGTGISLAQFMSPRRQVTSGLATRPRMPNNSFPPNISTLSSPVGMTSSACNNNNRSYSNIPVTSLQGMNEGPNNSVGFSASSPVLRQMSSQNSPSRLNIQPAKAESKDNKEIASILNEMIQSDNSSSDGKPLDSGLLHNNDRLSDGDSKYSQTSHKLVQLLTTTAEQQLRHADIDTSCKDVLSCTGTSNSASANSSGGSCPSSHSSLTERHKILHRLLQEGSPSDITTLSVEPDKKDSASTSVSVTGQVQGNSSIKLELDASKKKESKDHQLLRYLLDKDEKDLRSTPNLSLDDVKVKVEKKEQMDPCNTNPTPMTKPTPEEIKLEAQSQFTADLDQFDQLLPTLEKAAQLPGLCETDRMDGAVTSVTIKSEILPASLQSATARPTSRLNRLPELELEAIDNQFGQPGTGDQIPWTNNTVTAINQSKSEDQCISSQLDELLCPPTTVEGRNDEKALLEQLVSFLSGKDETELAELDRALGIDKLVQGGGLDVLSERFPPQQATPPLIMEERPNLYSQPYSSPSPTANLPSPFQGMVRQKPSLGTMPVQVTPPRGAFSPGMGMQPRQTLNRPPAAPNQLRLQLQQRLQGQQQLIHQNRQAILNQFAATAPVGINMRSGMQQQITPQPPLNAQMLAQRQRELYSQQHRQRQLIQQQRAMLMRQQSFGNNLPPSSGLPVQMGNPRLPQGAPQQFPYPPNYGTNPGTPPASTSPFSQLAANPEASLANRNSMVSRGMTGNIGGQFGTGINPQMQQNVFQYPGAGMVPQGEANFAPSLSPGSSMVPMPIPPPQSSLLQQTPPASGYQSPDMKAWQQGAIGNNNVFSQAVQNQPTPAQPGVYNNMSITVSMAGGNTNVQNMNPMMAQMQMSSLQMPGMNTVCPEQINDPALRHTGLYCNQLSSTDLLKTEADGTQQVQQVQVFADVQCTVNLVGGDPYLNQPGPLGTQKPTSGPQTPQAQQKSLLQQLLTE

[4] = repression of VP16-driven luciferase reporter – cell-based, luminescence, high throughput, counter-screen for SRC1 inhibitor project (AID 588824; in the data active = inhibition above about 25%); conditions: cell-based VP16 transactivation luciferase luminescence; at 3.6 µM; hits give high values
[5] = system: transactivating tegument protein VP16 (Human herpesvirus 1); experiment: compounds suppressing VP16-driven luciferase signal – cell-based, luminescence, single concentration, counter-screen for SRC2 inhibitor project (AID 652007; in the data active = inhibition above about 36%); conditions: cell-based VP16 transactivation luciferase reporter, at 8.9 µM, hits give high values
[6] = target: Nuclear receptor coactivator 2 (Homo sapiens) (UniProt Q15596); experiment: inhibition of GAL4-SRC2 driven luciferase expression – cell-based, luminescence, HEK293, triplicate, confirmation (AID 652008;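 active = mean inhibition above 46.5%, the solvent-only control mean plus 3 SD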;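 also: 0% = DMSO-treated cells and 100% = Gossypol at 36 µM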); conditions: HEK293 GAL4-SRC2 luciferase reporter, at 8.9 µM, hits give high values
Nuclear receptor coactivator 2 (Homo sapiens), sequence (Q15596 whole entry, looked up, the tested form may be a part): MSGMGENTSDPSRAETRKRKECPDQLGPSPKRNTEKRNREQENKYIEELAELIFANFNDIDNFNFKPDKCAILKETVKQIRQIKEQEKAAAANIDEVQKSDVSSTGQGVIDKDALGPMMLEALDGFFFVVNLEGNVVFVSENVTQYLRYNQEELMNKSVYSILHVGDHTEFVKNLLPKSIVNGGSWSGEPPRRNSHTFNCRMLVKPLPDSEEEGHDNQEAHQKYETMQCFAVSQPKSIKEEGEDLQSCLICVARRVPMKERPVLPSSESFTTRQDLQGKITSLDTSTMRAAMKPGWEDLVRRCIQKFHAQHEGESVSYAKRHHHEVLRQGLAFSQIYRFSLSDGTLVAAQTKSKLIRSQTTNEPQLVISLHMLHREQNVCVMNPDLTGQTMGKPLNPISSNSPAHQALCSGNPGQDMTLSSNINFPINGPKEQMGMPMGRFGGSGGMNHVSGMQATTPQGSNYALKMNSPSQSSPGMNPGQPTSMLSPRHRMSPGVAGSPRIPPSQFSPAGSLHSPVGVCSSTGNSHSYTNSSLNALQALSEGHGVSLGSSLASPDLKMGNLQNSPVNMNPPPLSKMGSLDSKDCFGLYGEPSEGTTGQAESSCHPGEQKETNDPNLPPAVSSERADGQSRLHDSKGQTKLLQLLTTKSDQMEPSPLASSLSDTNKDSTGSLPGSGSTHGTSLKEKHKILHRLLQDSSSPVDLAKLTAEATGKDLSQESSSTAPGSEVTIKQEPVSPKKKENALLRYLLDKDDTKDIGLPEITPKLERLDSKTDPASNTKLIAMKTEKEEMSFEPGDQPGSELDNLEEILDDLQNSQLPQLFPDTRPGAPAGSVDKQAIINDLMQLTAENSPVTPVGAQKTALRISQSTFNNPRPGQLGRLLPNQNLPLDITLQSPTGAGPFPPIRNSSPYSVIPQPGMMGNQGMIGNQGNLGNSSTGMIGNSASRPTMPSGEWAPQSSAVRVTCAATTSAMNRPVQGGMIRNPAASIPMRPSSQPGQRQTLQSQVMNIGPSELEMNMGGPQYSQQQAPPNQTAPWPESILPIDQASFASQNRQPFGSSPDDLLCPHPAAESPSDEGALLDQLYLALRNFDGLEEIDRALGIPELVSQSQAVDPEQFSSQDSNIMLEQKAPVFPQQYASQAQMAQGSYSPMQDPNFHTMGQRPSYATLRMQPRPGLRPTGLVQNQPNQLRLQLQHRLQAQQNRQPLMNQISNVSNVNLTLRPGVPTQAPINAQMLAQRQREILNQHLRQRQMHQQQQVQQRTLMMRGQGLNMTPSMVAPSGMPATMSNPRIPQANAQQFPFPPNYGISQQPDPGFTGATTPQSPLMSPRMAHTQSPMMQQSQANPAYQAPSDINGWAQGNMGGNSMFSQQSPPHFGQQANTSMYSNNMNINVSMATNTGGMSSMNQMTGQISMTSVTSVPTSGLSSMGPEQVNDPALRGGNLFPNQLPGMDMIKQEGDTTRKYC

[7] = VP16-driven transactivation reporter suppression – cell-based, luminescence, HEK293, counter-screen for COUP-TFII antagonist project (AID 687007; in the data active = inhibition above about 13%); conditions: HEK293 Gal4-VP16 luciferase reporter, at 8.5 µM, hits give high values
[8] = target: COUP transcription factor 2 (Homo sapiens) (UniProt P24468); experiment: retest of COUP-TFII reporter suppressors – cell-based, luciferase reporter, HEK293, triplicate, confirmation (AID 687008;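 active = mean inhibition over three repeats above a set limit taken from the earlier primary screen, cut at about 38% in these data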;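 also: 100% = cells given the luciferase reporter alone without the COUP-TF2 vector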); conditions: HEK293 NGFI-A luciferase reporter, luminescence; at 8.5 µM; hits give high values
COUP transcription factor 2 (Homo sapiens), sequence (P24468 whole entry, looked up): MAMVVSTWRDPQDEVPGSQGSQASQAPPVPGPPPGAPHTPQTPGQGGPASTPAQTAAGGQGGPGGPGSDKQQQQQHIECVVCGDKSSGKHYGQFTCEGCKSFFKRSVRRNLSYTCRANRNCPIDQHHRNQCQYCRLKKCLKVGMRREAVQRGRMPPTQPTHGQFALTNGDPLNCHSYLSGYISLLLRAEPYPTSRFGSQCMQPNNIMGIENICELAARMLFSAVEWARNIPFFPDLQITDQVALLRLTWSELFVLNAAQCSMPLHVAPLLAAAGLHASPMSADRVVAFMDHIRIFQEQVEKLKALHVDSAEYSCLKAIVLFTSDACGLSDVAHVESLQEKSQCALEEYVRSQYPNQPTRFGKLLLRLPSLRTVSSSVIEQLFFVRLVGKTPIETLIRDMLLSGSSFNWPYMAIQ

Measured: inhibition

Cc1cc(C(=O)COC(=O)C2CC2)c(C)n1-c1ccc(F)cc1
inactive: [1] 4.63% | [2] 5.67% | [3] -12.9% | [4] -14.9% | [5] 1.88% | [6] 20.3% | [7] -16.4% | [8] 30.3%

COCCn1c(C)cc(C(=O)COC(=O)c2cccc(O)c2)c1C
active: [5] 37.3% | [6] 51.1%
inactive: [1] 2.54% | [2] 0.92% | [3] -62.8% | [4] -32.7%

CN(C)c1ccc(/C=C/c2nc3ccccc3s2)cc1
inactive: [1] 30.4% | [2] 28.4% | [3] 18.7% | [4] 12.9%
active: [5] 77.1% | [6] 84%

CN1CCN(c2ccc(NC(=O)N3CCc4ccccc43)cc2)CC1
active: [6] 53.1%
inactive: [1] 32.5% | [2] 13.4% | [3] -43.7% | [4] -20.3% | [5] -18.3%

COc1ccc(C(=O)C(CN2CCOCC2)c2ccccc2)cc1 (centres undefined)
inactive: [1] 1.7% | [2] 20.9% | [3] 0.8% | [4] 20.6% | [5] 6.4% | [6] 35%

O=C(Nc1ccc2c(c1)OCCO2)C(c1ccnc2ccccc12)N1CCN(c2ccc(C(F)(F)F)cn2)CC1 (centres undefined)
active: [4] 30.7% | [6] 57.8%
inactive: [1] 24.6% | [2] 18.1% | [3] 11.8% | [5] -0.8%

CC(=C/c1ccccc1)/C=N/n1c(-c2ccncc2)n[nH]c1=S
active: [1] 71.2% | [2] 45.2% | [3] 66.1% | [4] 51.6%
inactive: [5] 6.14% | [6] 45%
